Assay outcomes from PubChem BioAssay.
NS1 inh = blocks influenza NS1 protein function; hit rate 0.4% among 270,000; Potency, µM (highest dose often 46.1 µM); calls by dose curve; further: actives are rising curves; nearly all actives have a fitted effect of over 50% in size
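Recovery from NS1-induced slow growth read by OD600 in budding yeast switched to galactose assay medium (pH 6.0, -URA) at 1:100 dilution. Compound 23 nl per well; the matching strain lacking NS1 serves as control.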
Shiga inhibitor = blocks Shiga toxin action in Vero cells; hit rate 9.2% among 290,000; AID 2315; inhibition, % at 38.7 µM; Vero cells, Shiga toxin protein synthesis inhibition reporter; in the data active means inhibition mostly above about 28%, no sharp cut-off; inactive means mostly below about 43%
AmpC no deterg = inhibitors of E. coli AmpC beta-lactamase without detergent; P00811; AmpC nitrocefin hydrolysis, absorbance 480 nm, 0.0001% Triton; Potency, µM (titrated, usually from 57.1 µM), most hits filed as inhibitors; hit rate 0.52% among 330,000; AID 485341; further: nearly all actives have a fitted effect of over 20% in size
Target sequence (P00811 whole entry, looked up): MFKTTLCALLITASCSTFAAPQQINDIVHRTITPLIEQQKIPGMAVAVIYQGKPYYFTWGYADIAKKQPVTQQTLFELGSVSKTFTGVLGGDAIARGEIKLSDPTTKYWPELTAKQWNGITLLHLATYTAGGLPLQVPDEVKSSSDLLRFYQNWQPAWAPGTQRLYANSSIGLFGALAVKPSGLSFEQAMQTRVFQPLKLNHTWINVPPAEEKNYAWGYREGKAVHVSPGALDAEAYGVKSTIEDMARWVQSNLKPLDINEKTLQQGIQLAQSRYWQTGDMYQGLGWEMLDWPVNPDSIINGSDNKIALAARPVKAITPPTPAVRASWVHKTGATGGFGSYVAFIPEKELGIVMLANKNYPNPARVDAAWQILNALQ
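AmpC (5.3 nM in the dispensed reagent) in 20 mM phosphate pH 7.0 with 0.01% (detergent screen) or 0.0001% Triton X-100 was preincubated with compounds for 15 min at room temperature. Nitrocefin was then added from an 800 uM solution, and hydrolysis was followed at 480 nm.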
AmpC detergent = blocks E. coli AmpC beta-lactamase in detergent assay | P00811 | AmpC hydrolysis of nitrocefin, absorbance 480 nm, 0.01% Triton | Potency, µM (top dose mostly 114 µM), most hits filed as inhibitors | hit rate 0.041% among 370,000 | AID 485294; further: nearly all actives have a fitted effect of over 25% in size
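AmpC (5.3 nM in the dispensed reagent) in 20 mM phosphate pH 7.0 with 0.01% (detergent screen) or 0.0001% Triton X-100 was preincubated with compounds for 15 min at room temperature. Nitrocefin was then added from an 800 uM solution, and hydrolysis was followed at 480 nm.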
CHX counter = counter-screen hit for Shiga toxin inhibitors, cycloheximide. hit rate 12% among 300,000. cell reporter, cycloheximide protein synthesis inhibition counterscreen. AID 2314. max response, %; in the data active means max response mostly above about 13%, no sharp cut-off; inactive means mostly below about 14%; further: read at 38.3 µM for the half of the compounds with a filed dose
Hits are given with their value; - = inactive; ? = inconclusive; . = no result given; + = active, no number. The full list was thinned out, with hits kept by preference. Unless noted, the call rests on the fitted dose curve; in most records, active means well fitted curve in the direction sought with a large enough effect; inconclusive means small, poorly fitted or top-dose-only effect, or another doubt; inactive means no such curve, though single readings can be large; an effect the other way counts as inactive or inconclusive.

SMILES	NS1 inh	Shiga inhibitor	AmpC no deterg	AmpC detergent	CHX counter
CCOc1ccc2nc(NC(=O)c3ccccn3)sc2c1	-	45	-	-	24
CCc1ccc(NC(=O)CSc2nnc(Cc3cccn3C)n2-c2ccc(F)cc2)cc1	-	-	13µM	-	-
CCc1ccc(NC(=O)N2CC(C)Oc3ccc(C)cc32)cc1 (stereo not given)	.	.	.	-	.
C=CCc1c(C)nc(N)[nH]c1=O	-	-	-	-	-
CCC(=O)Nc1ccc(C(=O)Nc2cccc(C)n2)cc1	-	62	-	-	35
Oc1[nH]c2ccccc2c1N=Nc1ccccc1	-	104	-	?	44
O=C(CC1C(=O)NCCN1CC1CCCCC1)NCc1ccc(F)cc1F (stereo not given)	-	41	-	-	20
CSCC[C@H](NC(=O)[C@H](CC(C)C)NC(=O)[C@@H]1CCCN1C(=O)[C@H](Cc1ccccc1)NC(=O)[C@H](Cc1ccccc1)NC(=O)[C@H](CCC(N)=O)NC(=O)[C@H](CCC(N)=O)NC(=O)[C@@H]1CCCN1C(=O)[C@H](CCCCN)NC(=O)[C@@H]1CCCN1C(=O)[C@@H](N)CCCN=C(N)N)C(N)=O	.	-	.	.	-
CC1C/C(=N/Nc2nc3ccccc3[nH]2)CC(C)(C)C1 (stereo not given)	-	69.4	-	-	32.8
C/C(=N/NC(=O)c1ccc2c(c1)OCO2)c1cccc([N+](=O)[O-])c1	-	37	-	-	31
O=C(NCc1ccccn1)c1cc(-c2ccc(Cl)cc2)nc2ccccc12	-	33.1	-	-	-
CCN(c1cccc(C)c1)c1nc2ccsc2c(=O)s1	-	-	-	-	-
CCC(=O)N1CCN(c2nc3ccccc3s2)CC1	-	-	-	-	23
O=C(NC1CCCCCC1)c1cccc(COCC(F)(F)F)c1	-	+	-	-	22
CC(=O)Nc1sc2c(c1C#N)CCC2	.	-	-	-	-
O=C(N/N=C/c1ccccc1Cl)c1n[nH]c2c1CCCC2	?	54.5	-	?	92.1
CCN(CC(=O)Nc1sc2c(c1C#N)CCC(C)C2)CC(=O)NC1CCS(=O)(=O)C1 (stereo not given)	.	42.0	-	-	19.0
C=CCN(CC=C)C(=O)c1cccc(OC2CCN(S(=O)(=O)N(C)C)CC2)c1	-	-	-	-	-
O=C(O)C1CCCN(S(=O)(=O)c2ccc(Br)s2)C1 (stereo not given)	.	-	-	?	-
O=C(CSc1ccccn1)Nc1ccc2c(c1)OCO2	-	100.8	-	-	34.5
O=C(NCCc1ccccn1)c1ccc(OC2CCN(CCc3ccccc3)CC2)cc1	-	65	-	?	42
O=C(COc1ccc(Cl)cc1Cl)NC(=O)N1CCOCC1	-	93	-	-	35
CC(C)Cn1c(=S)[nH]c2ccccc2c1=O	.	-	-	?	-
CCC(C)(C(=O)NC1CCCCC1)N(Cc1ccco1)C(=O)CNC(=O)c1ccccc1 (stereo not given)	-	-	-	-	31.1
O=C(Nc1ccc(OC(=O)c2ccccc2)c(-c2nc3ccccc3s2)c1)c1ccccc1	-	-	-	?	-
SMILES	NS1 inh	Shiga inhibitor	AmpC no deterg	AmpC detergent	CHX counter
Cc1cccc(NC(=O)CSc2nc(=O)n(CCN3CCOCC3)c3c2CCC3)c1C	.	.	.	-	.
Cc1ccc2nc(-c3ccc4c(c3)NC(=O)CO4)cn2c1	-	72.2	-	-	42.2
CC12CCC(=O)N1C(C(=O)Nc1ccc(SC(F)F)cc1)CS2 (stereo not given)	.	.	-	?	.
CN(CC(=O)Nc1ccccc1Br)C(=O)c1ccccc1-c1nc2ccccc2s1	-	-	-	-	-
COc1cccc(-c2ccc(NC(=O)C3CCCN(Cc4ccc(CO)o4)C3)cc2)c1 (stereo not given)	-	-	-	-	-
Nc1nc(SCC(=O)c2ccc(Oc3ccccc3)cc2)n[nH]1	-	-	-	-	28.7
C=CCn1c(=S)[nH]c2ccccc2c1=O	-	-	-	?	-
CCSc1nnc(NC(=O)c2ccccn2)s1	-	59.7	-	-	44.9
COc1ccc(-c2cc3nc(C)c(CCC(=O)N4CCN(c5ccccc5)CC4)c(C)n3n2)c(OC)c1	.	.	.	-	.
Fc1ccc(C2=CC(c3ccco3)n3nnnc3N2)cc1 (stereo not given)	-	47	-	-	39
O=C(Nc1ccc(S(=O)(=O)NCc2ccco2)cc1)c1ccc(F)cc1	-	46	-	-	28
Cc1cccc(NC(=O)Cc2ccc(-c3ccccc3)cc2)n1	-	-	-	-	-
Cc1ccc(NS(=O)(=O)c2ccc(C(=O)NNC(=O)c3ccccc3O)cc2)cc1	.	.	-	?	.
COc1cccc(C2CCCN2Cc2nc(-c3sccc3C)oc2C)c1 (stereo not given)	-	-	-	-	-
CC(=O)N1CCN(C(=O)c2oc3ccccc3c2C)CC1	-	-	-	-	-
COc1ccccc1/C=C1\SC(=S)N(CCC(=O)Nc2nnc(C)s2)C1=O	-	-	-	-	-
CCOc1ccc2nc(NC(=O)C(CC)Sc3nc(C)cc(=O)[nH]3)sc2c1 (stereo not given)	-	89.5	-	-	29.3
COc1ccccc1C(=O)NNC(=O)c1csc(N2CCOCC2)n1	.	.	-	?	.
COC(=O)C(CCSC)NC(=O)Cn1ncc2c([nH]c3ccccc32)c1=O (stereo not given)	.	.	.	-	.
Cc1cc(N/N=C2/CCCc3ccccc32)nc2ccccc12	.	57.2	-	?	54.0
CCOc1ccc(OCCSc2nnnn2-c2ccccc2)cc1	-	-	-	-	-
Cn1cnnc1SCC(=O)c1ccc(OC(F)F)cc1	-	-	-	-	-
O=c1c(S(=O)(=O)c2ccc(Cl)cc2)cn(Cc2ccc(F)cc2)c2ccc(F)cc12	.	.	.	-	.
O=C1N/C(=C/c2ccc(N3CCOCC3)o2)C(=O)N1c1ccccc1	-	-	-	-	20
CC1=C(C(=O)Nc2ccc(C)cc2)C(c2cccs2)NC(=S)N1 (stereo not given)	-	-	-	-	19.3
SMILES	NS1 inh	Shiga inhibitor	AmpC no deterg	AmpC detergent	CHX counter
CCCCNC(=O)/C=C1\Sc2ccccc2NC1=O	-	-	-	-	-
COc1ccc(-n2ncc3c2CC(C)(C)CC3NC(=O)c2ccnn2C)cc1 (stereo not given)	-	-	-	-	-
O=C(N/N=C/c1cn(CC(=O)N2CCOCC2)c2ccccc12)c1cccnc1	-	-	-	-	21
CN1N=C(C(C)(C)C)CSC1=Nc1ccc(F)cc1	-	-	-	-	19
Cc1cc(C)cc(NC(=O)COCc2cc(-c3ccc4c(c3)OCO4)on2)c1	.	.	.	-	.
C[C@]12c3[nH]c4ccc(Cl)cc4c3CCN1C(=O)[C@@H](CC(=O)NCc1ccco1)C[C@@H]2C(=O)N1CCCCC1	.	.	-	.	.
O=[N+]([O-])c1ccccc1/C=C\C=N\N1CCN(c2ccccc2)CC1	.	-	-	-	25
COc1ccc(CNCc2cccc(C)c2)cc1	-	.	-	-	-
Cc1cccc(-c2noc(CN(C(=O)c3ccccc3Cl)C(C)C)n2)c1	.	.	.	-	.
N/C(=N\OC(=O)c1ccc(F)cc1)c1nonc1N	-	71	-	-	48
CCOc1ccc(N=c2scc(-c3ccccc3)n2CCO)cc1	-	-	-	?	29
Clc1cccc2sc(N3CCOCC3)nc12	-	.	.	.	.
Cc1cc(C)n2nc(C(=O)Nc3ccc4c(c3)CCC4)nc2n1	.	104	-	?	34
CCCn1cnc2cc(NC(=O)c3cccs3)ccc21	.	-	-	-	29
CCOc1ccc(S(=O)(=O)c2cn(Cc3ccccc3C)c3ccc(OC)cc3c2=O)cc1	.	.	.	-	.
COc1ccccc1NC(=S)N1CCN(c2cccc(C)c2C)CC1	-	-	-	-	-
